# Compounds without any hit were thinned out: in the full panel of roughly 83,000, 20% have a hit.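 Single-concentration screen, 48 h exposure, 96-well plates. Endpoint: percent growth. Below 10 = active.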 Unmarked numbers belong to inactive results. Calls of active or inactive are those of the source.
# Assays:
# Experiment in all cases: NCI-60 one-dose screen, 48 h (100 = growth as untreated, 0 = no growth, -100 = all killed)
# Conditions in all cases: 10 µM unless noted
# HCT-15 colon = system: HCT-15 colon
# HT29 colon = system: HT29 colon
# SNB-75 CNS = system: SNB-75 CNS
# SNB-19 CNS = system: SNB-19 CNS
# U251 CNS = system: U251 CNS
# PC-3 prostate = system: PC-3 prostate
# SK-MEL-5 melanoma = system: SK-MEL-5 melanoma
# LOX IMVI melanoma = system: LOX IMVI melanoma
# SK-MEL-28 melanoma = system: SK-MEL-28 melanoma
Structure (SMILES),growth (HCT-15 colon),growth (HT29 colon),growth (SNB-75 CNS),growth (SNB-19 CNS),growth (U251 CNS),growth (PC-3 prostate),growth (SK-MEL-5 melanoma),growth (LOX IMVI melanoma),growth (SK-MEL-28 melanoma)
CCCCC[C@H]1C/C=C2/C(=O)C(Cl)=C[C@@H]2C/C=C\CCCC(=O)O[C@@H](CCCCC)C/C=C2/C(=O)C(Cl)=C[C@@H]2C/C=C\CCCC(=O)O1,-24.6% (active),-56% (active),11.9%,-57.8% (active),-78.7% (active),-37.7% (active),-94.4% (active),-74.7% (active),-48.1% (active)
NNC(=O)c1nc2ccccc2[nH]1,108%,103%,97.4%,103%,86.2%,96.7%,103%,95.3%,111%
CC/C(=N/NC(N)=O)c1ccccc1,91.2%,104%,98%,108%,102%,102%,102%,99%,101%
CC1(n2nnnc2N2CCCN(c3ncccc3N)CC2)CCC1,58.3%,108%,81.7%,98.6%,101%,75.3%,86.3%,–,100%
CC1(C)C(=O)CC[C@]2(C)[C@H]3C(=O)C=C4[C@@H]5C[C@@](C)(C(=O)NCCNCCN)CC[C@]5(C)CC[C@@]4(C)[C@]3(C)CC[C@@H]12,99.4%,98%,-29.7% (active),98.4%,88.3%,90.4%,96.8%,–,104%
COc1ccc(OCC(CO)N2CCN(c3ccccc3)CC2)cc1 (stereo not given),102%,98.2%,97.4%,96.6%,97.3%,84.6%,104%,–,103%
Nc1nc2c3ccncc3cc(-c3cccc(Cl)c3)c2c2cnccc12,28.5%,33.2%,57%,51.4%,29.2%,20%,50.4%,-50.9% (active),53.1%
O=C1C(=O)N(CCCCn2cc(-c3ccccc3)nn2)c2ccccc21,105%,112%,95%,99.7%,107%,94.3%,100%,–,113%
O=C(NCN1C(=O)c2cccc3cccc(c23)C1=O)N1CCC(Cc2ccccc2)CC1,104%,70.1%,89.4%,92.5%,97.5%,72.9%,101%,97.5%,107%
Cn1c(=O)c2c(nc(Br)n2CC(=O)Nc2ccc(F)cc2)n(C)c1=O,115%,97.8%,83.4%,97.5%,100%,75.5%,104%,96.7%,118%
O=C1CCCC=CC[C@H]2C=C(Cl)C(=O)C2=CC[C@H](CCCCC(F)(F)F)OC(=O)CCCC=CC[C@H]2C=C(Cl)C(=O)C2=CC[C@H](CCCCC(F)(F)F)OC(=O)CCCC=CC[C@H]2C=C(Cl)C(=O)C2=CC[C@H](CCCCC(F)(F)F)O1,68.6% [6.25 µM],42.2% [6.25 µM],95.9% [6.25 µM],65.2% [6.25 µM],36.4% [6.25 µM],71.9% [6.25 µM],59.4% [6.25 µM],18.7% [6.25 µM],71.8% [6.25 µM]
COc1cc(/C=N/Nc2ncnc3c2c(C)nn3-c2ccc(F)cc2)ccc1O,81.1%,92.3%,82.5%,93.3%,94.4%,73%,56.6%,81%,107%
CCN1CCN(C(=O)[C@]23CCC(C)(C)C[C@@H]2C2=CC[C@@H]4[C@@]5(C)C/C(=C/c6cccnc6)C(=O)C(C)(C)[C@@H]5CC[C@@]4(C)[C@]2(C)CC3)CC1,13.7%,10.6%,45.3%,48.3%,-88.1% (active),17.2%,-91% (active),–,41.7%
CN(C)CCCCC(C(=O)CBr)(c1ccccc1)c1ccccc1,-33.9% (active),8.94% (active),46%,82.6%,41.5%,51.6%,35%,-39% (active),23.6%
COc1cccc2c1C(=O)c1c(O)c3c(c(O)c1C2=O)C[C@@](O)(C(=O)CO)C[C@@H]3OC1C[C@H](N)[C@H](O)[C@H](C)O1 (stereo not given in full),18.4%,-13.1% (active),-76.1% (active),8.7% (active),2.94% (active),-2.52% (active),-86.4% (active),–,-30% (active)
Cn1cc(-c2csc(-c3cn(C(=O)OC(C)(C)C)c4ccccc34)n2)c2cccnc21,52.4%,13%,57.7%,83.3%,61.7%,48.5%,64%,–,79.2%
COc1ccc2c(c1)c(-c1nc(-c3c[nH]c4ncccc34)cs1)cn2CCN,43.7%,55.9%,56.6%,79.4%,66.7%,42.8%,72.9%,66%,100%
CCN1CCN(C(=O)[C@]23CCC(C)(C)C[C@@H]2C2=CC[C@@H]4[C@@]5(C)C/C(=C/c6ccncc6)C(=O)C(C)(C)[C@@H]5CC[C@@]4(C)[C@]2(C)CC3)CC1,-63.9% (active),-39.8% (active),25%,-16.1% (active),-77.2% (active),-5% (active),-98.8% (active),–,-82.5% (active)
O=c1[nH]c2c3ccncc3cc(-c3cccc(Cl)c3)c2c2cnccc12,43.3%,28.1%,-21.8% (active),75.7%,13.4%,42.2%,46.3%,19.9%,25%
C/C(=N\Nc1ccc2ccccc2n1)c1ccccn1,22.6%,-2.94% (active),35.3%,23.8%,4.2% (active),4.97% (active),-57.5% (active),-19.8% (active),30.2%
COC(=O)[C@]12CC[C@@H](C)[C@H](C)[C@@H]1C1=CC[C@@H]3[C@@]4(C)C[C@@H](O)[C@H](O)[C@@](C)(CO)C4=CC[C@@]3(C)[C@]1(C)CC2,-60.8% (active),-36.6% (active),-58.7% (active),-80.4% (active),-85.4% (active),-85.1% (active),-98.6% (active),-100% (active),-81% (active)
N#CC1=C(N)Oc2c(c(N)nn2-c2ccccc2)C1c1ccc(Cl)cc1 (stereo not given),107%,107%,77.3%,94.7%,94.9%,91.7%,101%,–,100%
CC(C)(C)c1ccc(OCCCCCCCN2CCNCC2)cc1,-22.1% (active),6.93% (active),51.8%,54.4%,12.9%,28.1%,43.9%,-77.8% (active),53%
CC(C)(C)c1nc(-c2ccc(O)c(O)c2)cs1,36.3%,92.6%,73.1%,72.1%,46.9%,54%,54.4%,63.5%,87.8%
C=C(C)[C@@H]1CC[C@]2(C(=O)O)CC[C@]3(C)[C@H](CC[C@@H]4[C@@]5(C)C/C(=C/c6cccc(I)c6)C(=O)C(C)(C)[C@@H]5CC[C@]43C)[C@@H]12,19.4%,9.1% (active),-36.5% (active),38%,18.4%,15.5%,13.9%,–,75.4%
O=C1CNCCN1,100%,100%,92.6%,104%,104%,96.5%,101%,98.5%,105%
CCOC(=O)C/C(=C\c1ccccc1)C(C)=O,106%,98.1%,101%,101%,80.4%,76.8%,106%,108%,111%
Clc1ccc2c(NCCNc3nc(-c4ccccc4)cc(-c4ccccc4)n3)ccnc2c1,-74.2% (active),-54.3% (active),-72.2% (active),-51.7% (active),-90.6% (active),-88.5% (active),-93.4% (active),-76.7% (active),-90.7% (active)
COc1ccc(NC(=O)c2ccc3c(c2)nc(-c2cc4ccccc4[nH]c2=O)n3-c2cc(C(C)(C)C)[nH]n2)cc1,95.5%,106%,76.2%,75.4%,85.6%,79.1%,84%,–,93.2%

# Reference: PubChem BioAssay (NCI)
